# High-throughput results (PubChem)
# This is a sample that favours compounds with a hit; in the whole collection about 19% have one here.
# DT40 TDP1 no CPT = qHTS for Inhibitors of human tyrosyl-DNA phosphodiesterase 1 (TDP1): qHTS in cells in absence of CPT; hit rate 15% among 420,000; Potency, µM (doses to about 46.2 µM), inactives show top-dose activity change, negative = growth inhibition, usual class: inhibitors; DT40 Tdp1-/- hTDP1 cells, no CPT, ATP luminescence, 48 h; AID 686978, 2013; note: potency is the fitted concentration of half-maximal effect; nearly all actives have a fitted effect of over 55% in size
#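 Compound effects on proliferation are scored in DT40 Tdp1-/-;hTDP1 cells in the absence of CPT. ATP levels (CellTiter-Glo luminescence) are recorded after a ≥48 hr, 37 °C incubation.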
# ELG1 repair inh = blocks ELG1-dependent DNA repair in HEK293T cells; Potency, µM (titrated, usually from 46.1 µM), for the others: top-dose activity change, negative = inhibition, hits mostly inhibitors; hit rate 2.3% among 330,000; HEK293T ELG1-luciferase reporter, luminescence, 16 h; DNA damage induced by 5-fluorouridine; AID 504467; note: potency is the fitted concentration of half-maximal effect; nearly all actives have a fitted effect of over 55% in size
#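 5-Fluorouridine DNA damage + compound/DMSO, 2,000 cells/well, 16 h, 37 °C/5% CO2. ONE-Glo, 30 min RT, luminescence. Readout = decrease in reporter signal.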
# DT40 TDP1 CPT = DT40-hTDP1 cell growth loss with CPT; AID 686979; Potency, µM (titrated, usually from 46.2 µM), inactives show at the top dose activity change, negative = growth inhibition, hits mostly inhibitors; hit rate 12% among 420,000; chicken DT40 Tdp1-/-;hTDP1 cells + 20 nM CPT, ATP luminescence, 48 h; note: potency is the fitted concentration of half-maximal effect; nearly all actives have a fitted effect of over 55% in size
#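 Chicken DT40 Tdp1-/- cells complemented with human TDP1, 400 cells/well, exposed to compounds plus 20 nM camptothecin for at least 48 h at 37 C; viability read as ATP content by CellTiter-Glo luminescence.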
# HT1080NT lethal = kills 2HG-producing HT-1080-NT fibrosarcoma cells; hit rate 1.6% among 360,000; HT-1080-NT fibrosarcoma viability, CellTiter-Glo ATP luminescence, 48 h; AID 686970; Potency, µM (top dose mostly 46.1 µM), for the others: at the highest dose activity, negative = less viability, hits mostly cytotoxic;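 note: NT is the 2HG producing partner of a matched IDH1 knockdown line; potency is the fitted concentration of half-maximal effect; 0% = DMSO-treated cells and -100% = media-only wells without cells; nearly all actives have a fitted effect of over 55% in size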
#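 HT-1080-NT fibrosarcoma cells (2HG-overproducing), 750 cells/well in RPMI with 5% FBS, dosed after 2 h and incubated 48 h at 37C. CellTiter-Glo luminescence normalized to DMSO and no-cell wells; concentration-response curves fitted and classed.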
# HT1080 IDH1KD tx = kills HT-1080 cells with IDH1 knockdown; HT-1080 IDH1 knockdown viability, ATP luminescence, 48 h; Potency, µM (titrated, usually from 46.1 µM), inactives show at the highest dose activity, negative = toxicity, hits mostly cytotoxic; hit rate 2% among 360,000; AID 686971;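 note: potency is the fitted concentration of half-maximal effect; 0% = DMSO wells and -100% = cell-free medium wells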
#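 IDH1KD HT-1080 cells, 750/well, RPMI + 5% FBS; compound pinned after 2 h settling; 48 h, 37 °C; CellTiter-Glo luminescence; % activity normalised to DMSO and no-cell wells; curves fitted, classed by r2 and efficacy.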
# IL-1B inflam inh = blocks inflammasome-driven IL-1 beta release; activity change, % at 57.5 µM; THP-1 LPS/ATP IL-1B secretion, AlphaLISA, 16 h; hits give low values; hit rate 4.7% among 360,000; in the data active = activity change below about -50%; inconclusive = mostly about -30% to -49%
#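 Secreted IL-1B measured by AlphaLISA bead assay after 16 h compound exposure of THP-1 cells; compounds (final up to 57.5 uM) added 1 h before LPS (250 ng/mL) and ATP (1.25 mM) stimulation; lower signal means less secretion.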
# Active calls of the source: *; ? = inconclusive; . = not tested or not shown. Unless noted, calls come from the whole dose curve; as a rule, active = well fitted curve in the direction sought with a large enough effect; inconclusive = small, poorly fitted or top-dose-only effect, or another doubt; inactive = no such curve, though single readings can be large; an effect the other way counts as inactive or inconclusive. Unless noted, % is set by controls: 0 for no effect and ±100 for the full control effect.
SMILES,DT40 TDP1 no CPT,ELG1 repair inh,DT40 TDP1 CPT,HT1080NT lethal,HT1080 IDH1KD tx,IL-1B inflam inh
Nc1c(C(=O)Nc2ccccc2)sc2nc3c(cc12)CN(Cc1ccccc1)CC3,23µM*,.,?,.,.,.
O=C(NC1CCCCC1)C(c1cccs1)N(Cc1cccs1)C(=O)c1ccco1 (stereo unspecified),9.2µM*,?,15µM*,8%,-1%,-12
CCCCCn1c(Sc2ncccn2)nc2c1c(=O)[nH]c(=O)n2C,?,-8%,-4%,-16%,-9%,14
O=C(O)C1CCCC1,1%,.,0%,.,.,.
Nc1cc(=O)[nH]c(SCC(=O)Nc2ccc(Cl)c(Cl)c2)n1,-3%,14%,8%,?,-29%,17
O=C(COc1cc2oc(=O)cc(-c3ccccc3)c2cc1Cl)NCCN1CCOCC1,7.3µM*,1%,4.1µM*,-9%,1%,23
CCN1C(=N)N(c2ccccc2)C(=O)C(CC)(CC)C1=O,-4%,.,1%,-28%,0%,6
OCCN(Cc1ccccc1)C(=S)Nc1ccc(Cl)cc1Cl,?,14%,?,-19%,-22%,-56*
CC(C)C1=NN(C(=O)c2ccccc2)C(O)(C(C)(C)C)C1 (stereo unspecified),6.5µM*,?,?,11%,13%,6
COc1ccc(CC(=O)N2CCc3cc(OC)c(OC)cc3C2COc2ccc(F)cc2)cc1 (stereo unspecified),16µM*,.,13µM*,.,.,.
CC1=NN(/C(=N\c2nnc(C)s2)Nc2ccc(C)cc2)[C@H](c2ccc(C)cc2)S1,?,-11%,?,-4%,-7%,-7
N#Cc1cc(C#N)c(N2CCN(c3ccccn3)CC2)nc1N,22µM*,?,?,7%,2%,31
CC1(C(=O)NCc2ccco2)Cc2c(-c3ccc(C(N)=O)cc3)ccnc2O1 (stereo unspecified),3.7µM*,.,4.1µM*,3.3µM*,2.9µM*,52
O=C(CSc1nc2c(c(=O)[nH]1)CCC2)Nc1cc(C(F)(F)F)ccc1Cl,-24%,.,2%,.,.,.
Cc1onc(-c2ccccc2)c1C(=O)OCCOc1ccc([N+](=O)[O-])cc1[N+](=O)[O-],21µM*,15µM*,?,-27%,?,-24
CC(C)(C)c1ccc(Cn2nnc3c(=O)[nH]c(C4CCCN(C(=O)Cc5cccs5)C4)nc32)cc1 (stereo unspecified),?,-26%,23µM*,?,?,-19
Cc1cc(CN(C)C(=O)c2ccc3nc(Cc4ccccc4F)oc3c2)on1,?,-1%,?,-6%,-4%,-81*
CC1CCC2(CC1)NC(=S)N(c1ccccc1)N2 (stereo unspecified),8%,11%,-7%,?,18µM*,-4
CCn1nc(C)c2c(-c3ccccc3)cc(=O)n(C(C)C(=O)Nc3ccc(OC)c(OC)c3)c21 (stereo unspecified),16µM*,.,10µM*,.,.,.
COc1cccc(Cn2c(=O)cnc3cnc(N(C)C)nc32)c1,-29%,.,?,.,.,.
O=C(NCC(F)(F)F)c1cc2c(c(-c3cccc(-c4ccccc4F)c3)n1)[C@@H](CCO)N(C(=O)CC1CC1)C2,?,.,?,?,21µM*,?
CCOC(=O)[C@]12CCC=C1N(Cc1ccc(Cl)cc1Cl)C(=O)[C@H](CC(=O)NCc1ccc(C)o1)C2,18µM*,.,?,?,?,.
COc1ccccc1N(C)S(=O)(=O)c1ccc(C(=O)N(C)Cc2cccc(OC)c2OC)cc1,21µM*,.,?,-2%,-1%,-6
COc1ccc(CN(C)C(=O)C(Cc2ccccc2)NC(=O)c2ccccc2)cc1F (stereo unspecified),13µM*,15µM*,16µM*,-14%,-25%,-12
Cc1ccccc1N1C(=O)C2ON(c3ccccc3)C(c3ccco3)C2C1=O (stereo unspecified),2%,2%,19%,13%,3%,12
SMILES,DT40 TDP1 no CPT,ELG1 repair inh,DT40 TDP1 CPT,HT1080NT lethal,HT1080 IDH1KD tx,IL-1B inflam inh
CC(C)CNc1ncnc2[nH]ncc12,-23%,.,-14%,-4%,-1%,37
O=C1/C(=C\c2ccco2)SC(=S)N1C1CCS(=O)(=O)C1 (stereo unspecified),21µM*,7%,23µM*,?,?,.
CC1=CC(=O)[C@@H]2C[C@H]1C2(C)C,-6%,.,5%,.,.,.
CCC(=O)N1CCCC(C)(C(=O)Nc2nccc3ccccc23)C1 (stereo unspecified),3%,.,1%,4%,15%,14
O=C(COc1ccc2c(-c3ccccc3)cc(=O)oc2c1)NCCCn1ccnc1,?,?,18µM*,-5%,1%,-15
CCOC(=O)CCCCCC(=O)Nc1ccc2c(c1)C(=O)N([C@H](C)CO)C[C@@H](C)[C@@H](CN(C)C(=O)CCC(F)(F)F)OCCCC[C@H](C)O2,-2%,.,?,14%,12%,-5
